The text below walks through data of PMC4336329 (PLoS ONE, 2015).

Out of some 310,000 compounds screened, about 14,000 (4.5%) showed an effect of 50% or more. The effect is printed as a negative number. The sample holds strong results, similar compounds and a random draw of the others, so the mix is not that of the screen.
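Also: peak tail current of the secondary pulse compared with the same well before compound.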

Chain of human ether-à-go-go-related gene (hERG) potassium channel (Q12809 whole entry, looked up): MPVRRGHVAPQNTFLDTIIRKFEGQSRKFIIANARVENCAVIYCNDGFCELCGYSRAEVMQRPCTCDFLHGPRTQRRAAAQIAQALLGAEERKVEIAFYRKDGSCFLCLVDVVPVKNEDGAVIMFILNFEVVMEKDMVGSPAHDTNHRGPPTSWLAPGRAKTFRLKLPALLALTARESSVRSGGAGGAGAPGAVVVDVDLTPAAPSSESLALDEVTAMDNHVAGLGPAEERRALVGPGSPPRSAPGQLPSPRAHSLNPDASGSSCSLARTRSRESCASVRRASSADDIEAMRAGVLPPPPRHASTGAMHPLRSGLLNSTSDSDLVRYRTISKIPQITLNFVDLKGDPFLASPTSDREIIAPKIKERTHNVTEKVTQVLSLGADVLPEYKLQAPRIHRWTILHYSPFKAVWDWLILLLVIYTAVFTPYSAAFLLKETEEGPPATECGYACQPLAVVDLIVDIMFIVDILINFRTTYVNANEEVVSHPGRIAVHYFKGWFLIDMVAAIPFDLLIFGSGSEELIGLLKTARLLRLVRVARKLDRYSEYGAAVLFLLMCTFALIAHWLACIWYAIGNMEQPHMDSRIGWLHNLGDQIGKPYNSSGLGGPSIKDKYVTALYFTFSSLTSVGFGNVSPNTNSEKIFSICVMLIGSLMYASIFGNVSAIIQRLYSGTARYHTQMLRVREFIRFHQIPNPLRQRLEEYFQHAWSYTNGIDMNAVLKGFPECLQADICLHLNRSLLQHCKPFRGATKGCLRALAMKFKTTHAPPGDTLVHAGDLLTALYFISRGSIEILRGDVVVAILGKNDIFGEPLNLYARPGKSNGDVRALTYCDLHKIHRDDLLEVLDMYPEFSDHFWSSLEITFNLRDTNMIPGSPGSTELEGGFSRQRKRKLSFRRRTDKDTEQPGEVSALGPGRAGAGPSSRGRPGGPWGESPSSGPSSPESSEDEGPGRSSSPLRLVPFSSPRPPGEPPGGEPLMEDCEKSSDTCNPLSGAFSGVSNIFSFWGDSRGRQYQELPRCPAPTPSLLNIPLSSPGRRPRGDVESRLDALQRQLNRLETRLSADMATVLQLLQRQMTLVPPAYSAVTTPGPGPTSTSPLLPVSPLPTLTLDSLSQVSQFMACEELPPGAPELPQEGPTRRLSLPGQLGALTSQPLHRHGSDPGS

This test concerns the target human ether-à-go-go-related gene (hERG) potassium channel (human, UniProt Q12809). In words: primary screen, population patch clamp on CHO cells stably expressing hERG; higher = less effect of the substance.
As to `COC(=O)CCc1sc(NC2CCCCC2)nc1-c1ccc(OC)cc1`, the “hERG current change (%, negative = inhibition) at 10uM” value is listed as 8.55%.

Regarding `COc1ccc(Cn2c(=O)[nH]c3cc(OC)c(OC)cc3c2=O)cc1`, the “hERG current change (%, negative = inhibition) at 10uM” value is 7.17%.

Take `CC(C)OC(=O)CSc1nnc(COc2ccc([N+](=O)[O-])cc2)n1C`: the “hERG current change (%, negative = inhibition) at 10uM” value is -69.9%.

For the compound `O=C(CN1CCCC1)Nc1ccc(NC(=O)Nc2ccccc2Cl)cc1`, the “hERG current change (%, negative = inhibition) at 10uM” value is recorded as -21.5%.

Regarding `CC1CCC(C(C)C)C(OC(=O)Cn2c(COc3ccccc3)[n+](C)c3ccccc32)C1.[Cl-]` (stereo not drawn), the “hERG current change (%, negative = inhibition) at 10uM” value is given as -80.4%.

As for `Cl.OC(COc1ccc2c(c1)OCO2)CN1CCN(c2ccccc2)CC1` (stereo not drawn), the “hERG current change (%, negative = inhibition) at 10uM” value is listed as -2.44%.

In the case of `CNC(C)C(=O)NC(C(=O)N1CCCC1C(=O)NNc1ccccc1)C(C)C.O=CO` (stereo not drawn), the “hERG current change (%, negative = inhibition) at 10uM” value is listed as 5.01%.

Turning to `O=C(NCc1ccco1)c1ccccc1`, the “hERG current change (%, negative = inhibition) at 10uM” value amounted to 8.8%.

For `COc1ccc(OC)c(S(=O)(=O)Nc2cccc(-c3ccc4nncn4n3)c2)c1`, the “hERG current change (%, negative = inhibition) at 10uM” value is listed as 18.7%.

Take `O=C(CCN1C(=O)c2ccccc2C1=O)OCN1C(=O)c2ccccc2C1=O`: the “hERG current change (%, negative = inhibition) at 10uM” value was -11.5%.

As for `O=C(COC(=O)c1ccc(S(=O)(=O)N2CCCC2)cc1)Nc1ccc(F)cc1F`, the “hERG current change (%, negative = inhibition) at 10uM” value was 9.22%.

Consider `NNC(=O)CNc1cccc(Cl)c1`, for which the “hERG current change (%, negative = inhibition) at 10uM” value came out at 15.4%.

With `O=C(OCC(=O)N1N=C(c2ccc(Cl)cc2)CC1c1ccco1)c1ccco1` (stereo not drawn), the “hERG current change (%, negative = inhibition) at 10uM” value was 27.4%.

As to `CCOC(=O)N1CCN(CC(O)COc2c(OC)cccc2OC)CC1.Cl` (stereo not drawn), the “hERG current change (%, negative = inhibition) at 10uM” value is on record as 2.85%.

For the compound `COC(=O)c1ccc(N2C(=O)Nc3ccccc3N2O)cc1`, the “hERG current change (%, negative = inhibition) at 10uM” value came to 12.5%.

`COc1ccc(C(=O)NCc2ccc(-c3nc4ccccc4s3)cc2)cc1`: the “hERG current change (%, negative = inhibition) at 10uM” value is on record as 10.1%.

As to `Cc1ccc(C(=O)N2CCN(c3ccc(NC(=O)COc4ccccc4C)cc3)CC2)cc1`, the “hERG current change (%, negative = inhibition) at 10uM” value is -73.6%.

`c1ccc2c(N3CCCC3)nc(-c3ccncc3)nc2c1`: the “hERG current change (%, negative = inhibition) at 10uM” value is given as -56.9%.

`Cl.O=C1CC(=C(c2ccccc2)c2ccccc2)C(=O)N1CCCCN1CCN(c2cccc(Cl)c2)CC1`: the “hERG current change (%, negative = inhibition) at 10uM” value came out at -46%.

On to `CC(C(=O)N1CCc2ccccc21)N1CCN(Cc2ccccc2)CC1` (stereo not drawn), for which the “hERG current change (%, negative = inhibition) at 10uM” value was -34%.

For the compound `O=C(c1ccco1)N1CCN(C(=O)c2ccc(COc3ccc(Cl)cc3Cl)o2)CC1`, the “hERG current change (%, negative = inhibition) at 10uM” value is -70.4%.

For `CCOC(=O)C(C)Sc1nnc(CSc2nc3nc(C)cc(C)n3n2)o1` (stereo not drawn), the “hERG current change (%, negative = inhibition) at 10uM” value is reported as 9.3%.

`Cc1onc(-c2ccccc2Cl)c1C(=O)N1CCN(c2ncccn2)CC1`: the “hERG current change (%, negative = inhibition) at 10uM” value was 2.45%.

Regarding `COC(=O)C1=C(C(=O)OC)[C@@H]2N(C)c3ccccc3[C@@]23C[C@@H](C(=O)OC)N(C(=O)c2ccc(Br)cc2)C3=N1`, the “hERG current change (%, negative = inhibition) at 10uM” value is -1.06%.

For the compound `CN1C[C@@H]2C(c3ccc(Cl)nc3)C3(c4ccccc4)CC2(C3)[C@H]1c1ccccc1` (stereo partly drawn), the “hERG current change (%, negative = inhibition) at 10uM” value came to -43.1%.

Take `O=C(CCC1CCCN(Cc2cccc(Cl)c2)C1)NCc1ccccc1F` (stereo not drawn): the “hERG current change (%, negative = inhibition) at 10uM” value was -50.9%.

As to `CCOc1ccc(S(=O)(=O)N2CCOCC2)cc1NC(=O)CSCC(=O)Nc1cccc(C)c1`, the “hERG current change (%, negative = inhibition) at 10uM” value is listed as -11.4%.

On to `O=C(NCCc1cccc(F)c1)/C(=C/c1cccnc1)NC(=O)c1ccccc1`, for which the “hERG current change (%, negative = inhibition) at 10uM” value is -36.4%.

On to `CCOC(=O)c1[nH]nc(-c2c(O)cc(C)cc2O)c1-c1csc(C)n1`, for which the “hERG current change (%, negative = inhibition) at 10uM” value is reported as 11.3%.

In the case of `CCCC(O)(CCN1CCOCC1)c1ccc(Br)cc1.Cl` (stereo not drawn), the “hERG current change (%, negative = inhibition) at 10uM” value was determined as -20.7%.

Turning to `CCOc1ccc(NC(=O)COC(=O)CNC(=O)c2ccc(-c3ccccc3)cc2)cc1`, the “hERG current change (%, negative = inhibition) at 10uM” value turned out to be 2.3%.

As to `CCOc1ccc(C(=O)CCC(=O)NC(CC(C)C)C(=O)OC)cc1` (stereo not drawn), the “hERG current change (%, negative = inhibition) at 10uM” value came out at -2.17%.

Turning to `COc1ccc2c(c1)[nH]c1c(=O)n(/N=C/c3ccc(OC)c(CN4CCCCC4)c3)cnc12`, the “hERG current change (%, negative = inhibition) at 10uM” value is on record as -64.3%.

Consider `Cc1ccc(C(=O)N2CCCC(c3nc4c(nnn4Cc4ccccc4)c(=O)[nH]3)C2)cc1` (stereo not drawn), for which the “hERG current change (%, negative = inhibition) at 10uM” value is given as -62.4%.

On to `CCOC(=O)C1(Cc2ccccc2Cl)CCN(Cc2csc(C(C)=O)c2)CC1`, for which the “hERG current change (%, negative = inhibition) at 10uM” value was -12.3%.

For `Cc1ccc(-c2c(C(=O)N3CCOCC3)oc(=O)c3ccccc23)cc1`, the “hERG current change (%, negative = inhibition) at 10uM” value was -17.8%.

For `Cc1ccc[n+](CC(=O)Nc2cccc(Cl)c2)c1.[Cl-]`, the “hERG current change (%, negative = inhibition) at 10uM” value was 18.4%.

With `Cc1cc(C)c2nc(C)cc(N/N=C/c3ccc(O)cc3)c2c1`, the “hERG current change (%, negative = inhibition) at 10uM” value amounted to -33.7%.

As for `Cn1c(=O)c2c(nc(N3CCCCC3)n2C)n(C)c1=O`, the “hERG current change (%, negative = inhibition) at 10uM” value is -21.5%.

With `COc1ccc(NC(=O)CN2CCN(c3ccc(F)cc3)CC2)cc1`, the “hERG current change (%, negative = inhibition) at 10uM” value is given as -4.62%.

For the compound `COC(=O)C1=C(C)OC(N)=C(C#N)C1c1cc(C)sc1C` (stereo not drawn), the “hERG current change (%, negative = inhibition) at 10uM” value is -0.682%.

Regarding `O=[N+]([O-])c1ccccc1OCCCOc1cccc2cccnc12`, the “hERG current change (%, negative = inhibition) at 10uM” value is reported as -15.3%.

For `CCOc1ccc(NS(=O)(=O)c2ccc(C(=O)NCC3(N(C)C)CCCCC3)cc2)cc1`, the “hERG current change (%, negative = inhibition) at 10uM” value is listed as -8.13%.

Turning to `COc1cccc(C(C(=O)NC2CCCC2)N(C(=O)c2ccco2)c2cccc(C(C)=O)c2)c1OC` (stereo not drawn), the “hERG current change (%, negative = inhibition) at 10uM” value is 13.9%.

As to `O=C(c1ccc(Cl)cc1Cl)c1ncc(C(F)(F)F)cc1Cl`, the “hERG current change (%, negative = inhibition) at 10uM” value amounted to -10.1%.

On to `Cc1ccccc1C1c2[nH]c3ccccc3c2C[C@H]2C(=O)N(c3ccccc3C(=O)NCCCN3CCOCC3)C(=O)N12` (stereo partly drawn), for which the “hERG current change (%, negative = inhibition) at 10uM” value is reported as -21.3%.

For `COc1ccc(C(=O)/C=C/c2cc(OC)c(O)c(OC)c2)c(F)c1`, the “hERG current change (%, negative = inhibition) at 10uM” value is recorded as -52.3%.

`CCN(CCCNC(=O)C1CCN(S(=O)(=O)c2cccc3nonc23)CC1)Cc1ccccc1`: the “hERG current change (%, negative = inhibition) at 10uM” value is -57.2%.

`Cc1ccsc1-c1nc(CSCC(=O)N2CCN(c3ccccc3)CC2)c(C)o1`: the “hERG current change (%, negative = inhibition) at 10uM” value was -21.1%.

For `O=C(N/C(=C\c1ccccc1)C(=O)N1CCCCCC1)c1ccccc1`, the “hERG current change (%, negative = inhibition) at 10uM” value stood at 15.2%.

Regarding `CCOC(=O)c1c(NC(=O)CSc2nc3c(c(=O)n(C)c(=O)n3C)n2C(C)C)sc(C)c1C`, the “hERG current change (%, negative = inhibition) at 10uM” value is given as -0.527%.

Regarding `CCOC(=O)C1CCCN(c2nc3ccccc3nc2C(C#N)C(=O)OC(C)COC)C1` (stereo not drawn), the “hERG current change (%, negative = inhibition) at 10uM” value was -55.2%.

For `CN(C)CCCOc1cccc(Cl)c1.O=C(O)C(=O)O`, the “hERG current change (%, negative = inhibition) at 10uM” value was -19.5%.

`Cc1cc(C)n(-c2nc(NCCN(C)C)c3c4c(sc3n2)CCCC4)n1`: the “hERG current change (%, negative = inhibition) at 10uM” value is reported as -16.3%.
